Results taken from PubChem BioAssay (NCI).
The panel holds about 79,000 compounds, 15% with a hit somewhere; the sample as a whole holds those more often. The source made the active and inactive calls. Rule as the data show it: active = growth inhibition above about 70%; inactive = the rest.

Key:
[1] = NCI Yeast Anticancer Drug Screen. Data for the rad52 strain (AID 147);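 also: 0% = growth of vehicle-treated control cultures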; conditions: S. cerevisiae rad52 mutant growth inhibition, active compounds read high
How it was run: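 DNA repair-defective yeast; compound exposure; growth scored against vehicle controls.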

[2] = NCI Yeast Anticancer Drug Screen. Data for the wt1 strain (AID 149);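 also: 0% = growth of vehicle-treated wt1 cultures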; conditions: S. cerevisiae wt1 strain (SPY 50644) growth inhibition, active compounds read high
How it was run: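 Yeast wt1 strain exposed to compounds; growth inhibition measured relative to vehicle-treated controls.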

[3] = NCI Yeast Anticancer Drug Screen. Data for the mgt1 strain (AID 153); conditions: S. cerevisiae mgt1 mutant growth inhibition, active compounds read high
How it was run: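 Growth inhibition relative to vehicle controls was scored for the mgt1 yeast strain after compound exposure.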

[4] = NCI Yeast Anticancer Drug Screen. Data for the rad50 strain (AID 155);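 also: 0% = growth of vehicle-only cultures of the same strain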; conditions: S. cerevisiae rad50 strain growth inhibition, active compounds read high
How it was run: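 Yeast carrying a defined DNA repair defect were exposed to test compounds, and growth was compared with vehicle-treated controls to give percent inhibition.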

[5] = NCI Yeast Anticancer Drug Screen. Data for the mec2-1 strain (AID 157); conditions: S. cerevisiae mec2-1 strain, active compounds read high
How it was run: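 Growth inhibition is read against vehicle-treated controls after compound exposure of the mec2-1 yeast strain, which is defective in DNA damage repair or cell cycle control.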

[6] = NCI Yeast Anticancer Drug Screen. Data for the rad14 strain (AID 159);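 also: 0% = growth of vehicle-treated control cultures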; conditions: S. cerevisiae rad14 strain growth inhibition, active compounds read high
How it was run: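 Yeast cells carrying a defined DNA-repair defect were exposed to compounds, and growth inhibition was calculated relative to vehicle-treated control cultures.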

[7] = NCI Yeast Anticancer Drug Screen. Data for the sgs1 mgt1 strain (AID 161);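 also: 0% = growth of cultures given vehicle only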; conditions: S. cerevisiae sgs1 mgt1 strain, active compounds read high
How it was run: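 Percent growth inhibition was derived by comparing compound-exposed mutant yeast with vehicle-exposed cultures. The strain carries alterations in DNA damage repair.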

[8] = NCI Yeast Anticancer Drug Screen. Data for the CLN2oe strain (AID 163);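 also: 0% = growth of vehicle-only control cultures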; conditions: S. cerevisiae CLN2oe strain, active compounds read high
How it was run: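 Compound-treated yeast; growth vs vehicle ctrl = % inhibition. Genetically altered strain (cell-cycle control).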

[9] = NCI Yeast Anticancer Drug Screen. Data for the cln2 rad14 strain (AID 165);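 also: 0% = growth equal to vehicle treated cultures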; conditions: S. cerevisiae cln2 rad14 strain, active compounds read high
How it was run: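 Growth inhibition, relative to vehicle-treated controls, is the read-out. The test organism is a yeast strain with defined genetic alterations, cln2 rad14.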

[10] = NCI Yeast Anticancer Drug Screen. Data for the bub3 strain (AID 167); conditions: S. cerevisiae bub3 mutant strain, active compounds read high
How it was run: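 Compounds were applied to a genetically altered yeast strain carrying a cell-cycle control defect. Growth inhibition was scored against vehicle-treated controls.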

[11] = NCI Yeast Anticancer Drug Screen. Data for the wt2 strain (AID 169);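 also: 0% = growth of vehicle-treated yeast cultures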; conditions: S. cerevisiae wt2 strain growth inhibition, active compounds read high
How it was run: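 Compound exposure of yeast; growth compared with vehicle controls; inhibition reported.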

[12] = NCI Yeast Anticancer Drug Screen. Data for the mlh1 strain (AID 171);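 also: 0% = growth of vehicle-treated control cultures of the same strain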; conditions: S. cerevisiae mlh1 strain growth inhibition, active compounds read high
How it was run: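 Compounds are applied to a genetically altered yeast strain, and its growth is compared with that of vehicle-treated cultures to give percent inhibition.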

[13] = NCI Yeast Anticancer Drug Screen. Data for the sgs1 strain (AID 173);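 also: 0% = growth of vehicle-only control cultures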; conditions: S. cerevisiae sgs1 mutant, active compounds read high
How it was run: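 Compounds applied to genetically altered yeast; growth compared with vehicle-treated cultures to give % inhibition.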

[14] = NCI Yeast Anticancer Drug Screen. Data for the mlh1 rad18 strain (AID 175); conditions: S. cerevisiae mlh1 rad18 strain growth inhibition, active compounds read high
How it was run: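 Cells of a genetically altered yeast strain, deficient in DNA damage repair, were treated with compound. Their growth was then compared with that of vehicle-treated cultures to give inhibition.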

[15] = NCI Yeast Anticancer Drug Screen. Data for the rad18 strain (AID 177); conditions: S. cerevisiae rad18 mutant growth inhibition, active compounds read high
How it was run: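 Compounds are applied to a repair-deficient yeast strain, and growth is compared with that of vehicle-treated cultures to give percent inhibition.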

[16] = at 5.0 µM (retest, dose inferred, filed as 0.5)
[17] = at 50.0 µM (retest, dose inferred, filed as 5.0)

Measured: growth inhibition

Cc1c2cccc(Sc3ccccc3)c2c2c3c(cccc13)[S+](c1ccccc1)C2 (stereo not drawn)
active: [1]; at 11.0 µM 96% | [1]; at 33.0 µM 95% | [1]; at 100.0 µM 88% | [2]; at 11.0 µM 96% | [2]; at 33.0 µM 96% | [2]; at 100.0 µM 88% | [3]; at 11.0 µM 97% | [3]; at 33.0 µM 95% | [3]; at 100.0 µM 90% | [4]; at 11.0 µM 97% | [4]; at 33.0 µM 94% | [4]; [17] 97% | [4]; at 50.0 µM 90.9% | [4]; at 100.0 µM 82% | [5]; at 11.0 µM 98% | [5]; at 33.0 µM 95% | [5]; [17] 97% | [5]; at 50.0 µM 93.5% | [5]; at 100.0 µM 91% | [6]; at 11.0 µM 98% | [6]; at 33.0 µM 96% | [6]; at 100.0 µM 90% | [7]; [17] 98% | [7]; at 50.0 µM 94.2% | [8]; at 11.0 µM 96% | [8]; at 33.0 µM 92% | [8]; at 100.0 µM 84% | [9]; [17] 96% | [9]; at 50.0 µM 93.4% | [10]; at 11.0 µM 97% | [10]; at 33.0 µM 94% | [10]; [17] 97% | [10]; at 50.0 µM 95.2% | [10]; at 100.0 µM 87% | [11]; at 11.0 µM 97% | [11]; at 33.0 µM 95% | [11]; at 100.0 µM 86% | [12]; at 11.0 µM 98% | [12]; at 33.0 µM 96% | [12]; at 100.0 µM 93% | [13]; at 11.0 µM 97% | [13]; at 33.0 µM 95% | [13]; at 100.0 µM 87% | [14]; [17] 97% | [14]; at 50.0 µM 93.3% | [15]; at 11.0 µM 97% | [15]; at 33.0 µM 95% | [15]; at 100.0 µM 83%
inactive: [1]; at 1.2 µM 13% | [1]; at 3.7 µM 41% | [2]; at 1.2 µM 8% | [2]; at 3.7 µM 19% | [3]; at 1.2 µM 5% | [3]; at 3.7 µM 4% | [4]; at 1.2 µM 25% | [4]; at 3.7 µM 69% | [4]; [16] 58% | [5]; at 1.2 µM 7% | [5]; at 3.7 µM 30% | [5]; [16] 28% | [6]; at 1.2 µM -1% | [6]; at 3.7 µM 17% | [7]; [16] 18% | [8]; at 1.2 µM -3% | [8]; at 3.7 µM -1% | [9]; [16] 7% | [10]; at 1.2 µM -5% | [10]; at 3.7 µM 27% | [10]; [16] 16% | [11]; at 1.2 µM 6% | [11]; at 3.7 µM 25% | [12]; at 1.2 µM 0% | [12]; at 3.7 µM 22% | [13]; at 1.2 µM 10% | [13]; at 3.7 µM 40% | [14]; [16] 18% | [15]; at 1.2 µM 28% | [15]; at 3.7 µM 65%
